A short description of test [1]: A549 cell viability effects, profiling panel, calcein-AM fluorescence, 48 h, basal (AID 1162). The settings on record: higher = more signal.
Test [2] in a line: adipocyte viability effects, profiling panel, cell-based, 3T3-L1 adipocytes, calcein-AM fluorescence, 48 h, basal (AID 1163). The note with it: 3T3-L1 adipocytes viability, higher = more signal.
Test [3] is described as follows: HepG2 cell viability effects, profiling panel, calcein-AM fluorescence, 48 h, basal (AID 1164). The note with it: higher = more signal.
Test [4] can be described thus: MM1S cell viability effects, profiling panel, calcein-AM fluorescence, 48 h, basal (AID 1165).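 Note: viability of MM1S multiple myeloma cells under basal unstimulated conditions.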 The note with it: higher = more signal.
The nature of test [5]: basal RPMI8226 viability, no added stimulus, profiling panel, cell-based, calcein-AM fluorescence, 48 h, PK04 Diversity Set (AID 1166).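 Note: cells grown under basal conditions without added stimulus.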 The note with it: RPMI8226 myeloma viability, higher = more signal.
Test [6] in a line: basal HepG2 mitochondrial membrane potential changes, profiling panel, cell-based, JC-1 fluorescence, 24 h, 100 nL compound (AID 1167). The settings on record: higher = more signal.
Test [7] is described as follows: basal 3T3-L1 adipocyte mitochondrial potential changes, profiling panel, cell-based, JC-1 fluorescence, 3T3-L1 adipocytes, 24 h, 100 nL compound (AID 1168). The settings on record: JC-1 mitochondrial fluorescence, higher = more signal, called active from +8 up or from −8 down.
Test [8] is described as follows: basal RPMI8226 mitochondrial membrane potential changes, profiling panel, cell-based, JC-1 fluorescence, 24 h, 100 nL compound (AID 1169). The note with it: RPMI8226 myeloma, JC-1 mitochondrial potential fluorescence, higher = more signal.
Test [9] is described as follows: basal MM1S mitochondrial membrane potential changes, profiling panel, cell-based, JC-1 fluorescence, 24 h, 100 nL compound (AID 1170). The settings on record: higher = more signal.
Test [10] in a line: A549 lung cancer cell viability effects, profiling panel, resazurin fluorescence, 24 h, PK04 Diversity Set (AID 1171). The note with it: higher = more signal, called active from +8 up or from −8 down.

The source made the active and inactive calls.
Note: test concentration not given here.

Take `COC(=O)[C@@]1(Cc2ccc(F)cc2)[C@H]2c3cc(C(=O)N(C)C)n(Cc4ccc(C(F)(F)F)nc4)c3C[C@H]2CN1C(=O)c1ccccc1`: the z-score in test [1] was -0.509; in [2], -0.602; in [3], 0.158; in [4], -0.201; in test [5], -1.36; in [6], 1.79. The z-score in test [7] was -0.602 (inactive); in test [8], -0.135; in test [9], -1.48; in [10], -0.695 (inactive).
As to `CC(C)C[C@@H]1NC(=O)[C@@H]2C[C@H](C(=O)NCCCCCNC(=O)CS)[C@H](c3ccc(O)cc3)N2C1=O`, the z-score is 0.161 in test [1]; 2.21 in [2]; -0.787 in test [3]; -0.263 in [4]; -0.782 in test [5]; -0.63 in test [6]. The z-score was -0.195 (inactive) in [7], 0.393 in test [8], -1.1 in test [9] and 0.16 (inactive) in [10].
Take `[N-]=[N+]=NCc1ccccc1[C@H]1OC(c2ccc(OCCCO)cc2)=N[C@@]1(CCS(=O)(=O)c1ccccc1)C(=O)NCCN1CCOCC1`: the z-score in [1] was 1.69; in test [2] it was -0.328; in [3], 1.14; in test [4], -1.03; in test [5], 0.511; in [6], 0.418. For the same molecule, the z-score is -0.221 (inactive) in test [7], -0.556 in test [8], -0.801 in test [9] and 0.0651 (inactive) in test [10].
For the molecule `C=C(C)C1CN([C@H](CO)c2ccccc2)C(=O)/C1=C\c1ccccc1` (stereo not given in full), the z-score in test [1] is -0.121; in test [2] it was 1.55; in [3], 0.0701; in test [4], -0.313; in test [5] it was -1.89; in test [6], -1.11. The z-score is 0.0548 (inactive) in test [7], 0.354 in test [8], -1.06 in test [9] and -0.846 (inactive) in test [10].
`Cc1ccc(S[C@]2(C(=O)NC(C)C)CC(=O)N(Cc3ccccc3)[C@@H]2c2ccc(CO)cc2)cc1`: the z-score is 1.72 in [1]; -0.089 in test [2]; 1.15 in [3]; 0.0456 in test [4]; 1.23 in test [5]; 1.18 in [6]. The z-score is 0.391 (inactive) in test [7], 0.135 in test [8], -0.177 in test [9] and -0.3 (inactive) in test [10].
As to `COC(=O)[C@@]1(Cc2ccc(OC)cc2)[C@H]2c3cc(C(=O)N(C)C)n(Cc4c(CO)[nH]cc(C)c4=O)c3C[C@H]2CN1C(=O)c1ccccc1`, the z-score was -1.38 in [1]; -0.621 in test [2]; -0.177 in [3]; -0.314 in test [4]; -0.411 in test [5]; -0.67 in test [6]. For the same molecule, the z-score in test [7] was -1.33 (inactive); in test [8], -0.0347; in test [9], -1.24; in test [10], 0.252 (inactive).
Turning to `COCCOC(=O)N1C(=O)[C@@]2(c3cc(C#CCCO)ccc31)[C@H](c1ccc(O)cc1)N1[C@H](c3ccccc3)[C@H](c3ccccc3)OC(=O)[C@H]1[C@@H]2C(=O)NC[C@H](O)c1ccccc1`, the z-score in [1] is 1.7; in test [2], 0.617; in test [3], 1.2; in test [4], 0.0034; in [5], -0.409; in test [6], -0.424. In addition, the z-score was -1.55 (inactive) in [7], -0.429 in [8], -0.841 in [9] and 0.908 (inactive) in test [10].
Regarding `COc1ccc(NN2C(C(O)c3ccccc3)C=CC3C(=O)N(C4CCCCC4)C(=O)C32)cc1` (stereo not given), the z-score in [1] was -0.408; in test [2], -0.503; in test [3], 0.0544; in [4] it was -1.37; in test [5], -1.82; in test [6] it was -0.536. Also, the z-score was 0.0258 (inactive) in test [7], -0.335 in [8], -0.253 in test [9] and 1.67 (inactive) in test [10].
Regarding `CC(C)C[C@H]1NC(=O)CNC(=O)[C@@]23C(=O)N[C@@H](Cc4ccccc4)C2[C@H](C)[C@@]2(C)O[C@H]2C3/C=C/C/C=C\CNC1=O` (stereo not given in full), the z-score in [1] is -0.518; in test [2] it was 0.535; in test [3], -0.899; in [4], -0.101; in test [5] it was -0.0815; in test [6] it was -0.561. The z-score is 0.451 (inactive) in test [7], -0.469 in test [8], -0.112 in test [9] and 0.478 (inactive) in test [10].
Consider `O=C1c2ccccc2[C@@]2(Cc3ccccc3N(CC(F)(F)F)C2=O)[C@H](c2ccc(CO)cc2)N1Cc1ccccc1`, for which the z-score was -0.293 in test [1]; 1.21 in test [2]; -1.13 in test [3]; 0.191 in test [4]; -2.24 in test [5]; -0.631 in test [6]. For the same molecule, the z-score in [7] was -2.33 (inactive); in test [8], 0.928; in test [9], -1.09; in test [10], -0.279 (inactive).
With `COc1ccc(C(=O)Nc2ccc(CN3C(=O)[C@]4(O[C@H](CC(=O)N(CCO)Cc5ccccc5)[C@@H]([Si](C)(C)c5ccc(OC)cc5)[C@@H]4C)c4ccccc43)cc2)cc1`, the z-score in [1] is -0.937; in [2], 1.19; in [3] it was -1.52; in test [4] it was -1.92; in test [5], -2.73; in [6] it was 0.353. The z-score in test [7] was 0.324 (inactive); in [8], -1.02; in test [9] it was -0.692; in [10] it was -2.04 (inactive).
`CC(C)Cc1ccc(CN2CC[C@@H](NC(=O)c3ccccc3)C2)cc1`: the z-score in test [1] was 0.0665; in test [2], -0.418; in test [3], -0.179; in test [4] it was -3.15; in test [5], -2.77; in test [6], -0.251. The z-score in test [7] was 0.343 (inactive); in [8], -0.442; in test [9], -1.38; in [10], 0.247 (inactive).
Take `CCCCN1CC=CC23O[C@@H]4/C=C\CCC(C)OC(=O)C4[C@H]2C(=O)N(CCO)[C@@H]3C1=O` (stereo not given in full): the z-score is -0.266 in [1]; 0.555 in test [2]; -0.406 in test [3]; -0.0157 in test [4]; -1.19 in test [5]; 0.0609 in test [6]. The z-score in [7] was -0.0386 (inactive); in test [8] it was 0.881; in test [9], 0.213; in test [10] it was 0.265 (inactive).
For `C=C(C(=O)CC[C@H](OC(=O)c1ccccc1-c1ccccc1C(=O)O)c1ccc(OCCO)cc1)C(C)C`, the z-score in test [1] is -0.535; in test [2], 0.484; in [3], -0.659; in [4], -1.43; in test [5], -1.48; in test [6] it was 0.17. Moreover, the z-score was 0.447 (inactive) in [7], 0.0683 in test [8], -0.0663 in [9] and 0.393 (inactive) in test [10].

The values are drawn from PubChem BioAssay.
